± gives the standard deviation of the averaged measurements. Over roughly 25,000 sequences, “ln(normalized median fluorescence intensity)” has its median near 8.9; the highest 2% begin near 10. Shown is part of a subset that was picked to be rich in the highest values.
Tested on: PfAP2-LT AP2 domain (GST-tagged)
Experiment: gcPBM binding intensity (ln(normalized median fluorescence intensity)); higher = stronger DNA binding
Summary of the method: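 GST-fused DNA-binding domains of P. falciparum, expressed in E. coli, were applied at about 25 μg on average for 1 h to an Agilent 4 × 180k array of primer-extended double-stranded 36-bp intergenic genomic probes and negative controls. Binding intensity is the highest Masliner-normalised natural-log median intensity across replicate spots of either probe orientation, measured with Alexa488 anti-GST antibody and a 488 nm scan.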

Sequence | gcPBM binding intensity (ln)
TGAAAAAAAAAATACACACACGAGTTGTTATACATA [CACACA_site7486] | 9.09 ± 0.43
CCTTTTTTATTTACAACACACGTAAAGGTTCAAATA [CACACA_site1741] | 8.68 ± 0.42
CCTAAATAAATGGACACACACATATATATATATATA [CACACA_site1439] | 9.85 ± 0.29
CACAAATATACAAATACACACAAATATACAAATACA [CACACA_site2385] | 9.42 ± 0.44
TAAATAAATAAAAAAACACACATATATATATATATA [CACACA_site4029] | 9.6 ± 0.44
AAATAACAAATTTTTAAAATGTATATATATATATAT [TGCATGCA_negctrl_site219] | 9.51 ± 0.12
ATATATATATATATATGTACATATATTCGATTATTA [XGTACX_site557] | 9.695 ± 0.035
GAAATGGGTAAACATACACACACACCGATATATATA [CACACA_site8610] | 9.87 ± 0.23
TACAAAAGTTAAACATGTACTTAATTATATGTTTTT [XGTACX_site2852] | 8.57 ± 0.44
AAAATTCATATATACACACACGCACATATATATATA [CACACA_site90] | 9.71 ± 0.21
TACAAATATATATGCACACACATATCTGTATATGTG [CACACA_site5663] | 9.58 ± 0.26
TGCAAGGAAAAACACACACACACATAAATGTATATA [CACACA_site751] | 9.79 ± 0.25
ATGTTATATTTTTTTATACACACTGGAATATATAAA [CACACA_site215] | 8.64 ± 0.34
GGTATACACAAGTATACACACATATATATATATATA [CACACA_site9063] | 10.16 ± 0.099
CAATCAAATAGACACACACACACCTAAACATAAAAG [CACACA_site7322] | 10.2 ± 0.4
TTATATTATATATATGTGCACATTTTTAAACTTGGA | 8.77 ± 0.47
ATACAACAAAAATAAGCACACACAAATATACATACA [CACACA_site9201] | 9.7 ± 0.4
AGTATACATATATATACACACACATATATATATATA [CACACA_site7883] | 9.805 ± 0.064
ATAGTATACAGACACACACACACACCGATATATATA [CACACA_site8511] | 10.1 ± 0.13
TAGAAGCAGAAACACACACACATACATACACATACA [CACACA_site1467] | 9.87 ± 0.35
TTAATTAAGAAACACACACACATATATATATATATT [CACACA_site2290] | 9.79 ± 0.12
AAAAAAAAAAAAAACACACACACACGCATAAATATA [CACACA_site6217] | 9.95 ± 0.28
GGAAATTAACAGAACACAATGTAACAATTTCTAACA [CACACA_negctrl_site1250] | 8.85 ± 0.4

Sequence | gcPBM binding intensity (ln)
CATACATACAAACACACACACATATATATATATATA [CACACA_site43] | 10.16 ± 0.042
AAAAAAAAAACATACACACACATATAGATTTATATG [CACACA_site6847] | 9.31 ± 0.35
TGAAGCAAAAACAAAACACACATATAAATAAATAAA [CACACA_site3925] | 9.15 ± 0.52
CAAAATAATATATATACACACACACCGATATATATA [CACACA_site8082] | 9.81 ± 0.18
TATATATATATATACACACACACACCGATATATATA [CACACA_site8813] | 10 ± 0.11
CAGGCACTAATAAACACACACATATAAATATAAATA [CACACA_site6320] | 9.38 ± 0.59
ATACAAAAAGTAAAAAGTACTTAACTAAATATATAA [XGTACX_site2335] | 8.74 ± 0.56
AATGGTCTTTTCAACACACGTACATAAAAATATTAT [CACACA_site2571] | 8.79 ± 0.44
ATAAATAAAGGACACACACACACACTAGAAAAAAAA [CACACA_site5450] | 10.2 ± 0.3
AAAAGATAATTATGCACACACACACCCAGACACAAC [CACACA_site5428] | 10.34 ± 0.021
TAATATAAAGAAAAGGAACACACAAATATATATATA [CACACA_site8049] | 9.04 ± 0.38
ATAAGTGTATAAAAATGTACGTGTATAAAAATATGT [XGTACX_site8235] | 9.06 ± 0.43
AAAATCACAAGACACACACACACAAAAAAAAAAAAA [CACACA_site6791] | 9.94 ± 0.58
TAAATTTTTATTTGTAGTACTATATATATATATATA [XGTACX_site1026] | 8.9 ± 0.12
TCAAACGGTTAAATATGTACATATATATATATATAT [XGTACX_site2339] | 9.695 ± 0.0071
ATAAAACAAAAACACACACACATACACAAAAAAAAA [CACACA_site3848] | 10.1 ± 0.3
AAATGTACAGGACGCACACACATATTTATATTTATA [CACACA_site7689] | 9.53 ± 0.3
ATCAACAAAACATACACACACATATATATATATATA [CACACA_site2989] | 10.32 ± 0.057
CACATACCCATACAAACACACATTATATATATATAT [CACACA_site4965] | 9.56 ± 0.33
TTATATATATTTAAAAAAATAACATAAATAAATAAA [CACACA_negctrl_site347] | 8.29 ± 0.52
GTAAAAAAATAGCACACACACAAAAACACGCACAAA [CACACA_site6723] | 10.1 ± 0.23
CATAATAGTTATAAAATACACACCAGGCATGATAAA [CACACA_site329] | 9 ± 0.4
AATAACCACAGACACACACACATATAAATATAAATA [CACACA_site7631] | 10 ± 0.46

Sequence | gcPBM binding intensity (ln)
TTTTATGCTCAATTATTAAGAAATACTTTTTCTTCC [XGTACX_negctrl_site208] | 8.45 ± 0.68
CTTGTCATTTTGCACACACACATGTATAGGTTATTA [CACACA_site7431] | 9.67 ± 0.16
CACTAAAATAGACACACACACACACGGATATAAATA [CACACA_site7873] | 10.3 ± 0.29
AATAAATTGAAACACACACACACATATATATATATA [CACACA_site848] | 10.17 ± 0.042
TACAATTGTAAAGGCGCACACATATATATATATATA [CACACA_site1392] | 10.3 ± 0.23
AAAAAAAAAAGAAACACACACATATATATATATAAT [CACACA_site5052] | 9.44 ± 0.35
ATATATTATATGTACACACACATATAAGGGATTATA [CACACA_site5] | 9.28 ± 0.4
AAACGTGCGTATATGTGTACGCATATATATATATAT [XGTACX_site5252] | 10.2 ± 0.34
CATAGGAACATAAGTTGTACGCTATACATACAACAT [XGTACX_site1054] | 9.05 ± 0.45
CATATACATATATGTAGTACGTGTTCTTCTATATGA [XGTACX_site8344] | 8.84 ± 0.44
TATATATATATATATGTGCACATTTATTGCCTTTGC | 10.11 ± 0.071
ATATATATATATATATGTACATATAATTTTTTTTTT [XGTACX_site6948] | 9.56 ± 0.16
ATGGGACATATATATACACACATATATATATATATA [CACACA_site1202] | 9.96 ± 0.24
TATGCACCCAGACACACACACACAACTAAAAAATAA [CACACA_site2567] | 9.8 ± 0.35
AATGATCATATATACACACACACAAAAAAAAAAAAA [CACACA_site4009] | 9.6 ± 0.45
CAAGGACAATTTACAAACATAATATATGTATATATA [TGCATGCA_negctrl_site5] | 8.66 ± 0.55
CGCACCCAAATATATACACACATATATATATATATA [CACACA_site1651] | 10.1 ± 0.16
ATATTTGCCCAAGATAGTACATATATATATATATAT [XGTACX_site7756] | 9.74 ± 0.2
ATTATATTAATATATATATATATATATATAATAATA [CACACA_negctrl_site437] | 8.69 ± 0.3
CTCCACAAACAAATCGCACACCCAACCCAACATATA [CACACA_site2650] | 9.68 ± 0.34
ACATATATATAATATATATTTTTCGTGTGGTGTCAC [CACACA_negctrl_site543] | 8.84 ± 0.42
TACATACATACATACACACACATATAGATTTATATA [CACACA_site6999] | 9.48 ± 0.28
ACAGAAAAAAGACACACACACATAATATACATACAT [CACACA_site6991] | 10.1 ± 0.42

Sequence | gcPBM binding intensity (ln)
TTTTTAAAAAAGATAAGCGAAAGAATTAATTTTTAA [GTGCAC_negctrl_site197] | 8.13 ± 0.52
CGAAATCATATGTACACACACATATATATATATATA [CACACA_site2151] | 10.1 ± 0.18
ATAAAATACAGATAAACACACATATAAACACCCATA [CACACA_site5381] | 9.56 ± 0.32
CACGCGCACCAACACACACACACACCCATATATATA [CACACA_site2204] | 10.3 ± 0.4
AAAAGATAAAATTATGCACACATACGAATAATTTTA [CACACA_site8497] | 8.92 ± 0.48
CATATAAATAAATACACACACACACGCCTTATAATT [CACACA_site7830] | 10.19 ± 0.078
TATATATATATACCAACACACATACATATATATATA [CACACA_site8530] | 9.38 ± 0.14
TGTAAGTTGATATAATGTACATGTTTGATTTTTTTT [XGTACX_site7687] | 8.71 ± 0.47
AATATAAGCAAATACACACACACATATATATATATA [CACACA_site3805] | 10.29 ± 0.035
ATTCTTAAATGTGGTTGTACATATTATCACCTTTAA [XGTACX_site8188] | 8.75 ± 0.42
CCCACAGACGGACACACACACATATATATATATATA [CACACA_site4351] | 10.4 ± 0.22
AAAAAAAAAAAACATACACACATACATACATATATA [CACACA_site8222] | 9.26 ± 0.35
ACACACAATACAAAAGTGCATATAATAATTAATCAT | 9.34 ± 0.46
AAAAAAAAAAAACATACACACACACTAATATTTATA [CACACA_site8038] | 9.6 ± 0.23
AAAGTATTCTTTACACGTACATATATATAAATATAA [XGTACX_site7557] | 8.59 ± 0.33
CACATACACCCATACACACACATATATATTAAGATA [CACACA_site4459] | 9.57 ± 0.38
AAAATTTATAAAAGCACACAAAATAAAAAAAAATGA [CACACA_site1491] | 8.88 ± 0.46
TACACGCAGAAACACACACACACACCCATATATATA [CACACA_site637] | 10.1 ± 0.28
ATTATTTTTTTTGAAGTGCAATATTATTTTTAATCA | 8.46 ± 0.45
TATGAATATCTATACACACACATATATATACTCACT [CACACA_site1597] | 9.39 ± 0.36
ATAATATAAATATGCACACAAATTATTACCCAAAAA [CACACA_site2524] | 9.03 ± 0.41
TTATCTCTACAAAGTGCACACACGTAAAAACATATA [CACACA_site3957] | 9.09 ± 0.35
